# This is a sample that favours compounds with a hit; in the whole collection about 2.4% have one here.
# UHRF1 binding: human UHRF1 methylated DNA binding inhibitors | UHRF1 binding to methylated oligo, TR-FRET | inhibition, % at 4.4 µM | hit rate 0.75% among 370,000 | AID 687016; in the data active = inhibition above about 21%;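 note: UHRF1 SRA domain binding a hemimethylated CpG hairpin DNA probe; 0% = median of test compound wells and 100% = reference inhibitor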
# Target sequence (Q96T88 whole entry, looked up, the tested form may be a part): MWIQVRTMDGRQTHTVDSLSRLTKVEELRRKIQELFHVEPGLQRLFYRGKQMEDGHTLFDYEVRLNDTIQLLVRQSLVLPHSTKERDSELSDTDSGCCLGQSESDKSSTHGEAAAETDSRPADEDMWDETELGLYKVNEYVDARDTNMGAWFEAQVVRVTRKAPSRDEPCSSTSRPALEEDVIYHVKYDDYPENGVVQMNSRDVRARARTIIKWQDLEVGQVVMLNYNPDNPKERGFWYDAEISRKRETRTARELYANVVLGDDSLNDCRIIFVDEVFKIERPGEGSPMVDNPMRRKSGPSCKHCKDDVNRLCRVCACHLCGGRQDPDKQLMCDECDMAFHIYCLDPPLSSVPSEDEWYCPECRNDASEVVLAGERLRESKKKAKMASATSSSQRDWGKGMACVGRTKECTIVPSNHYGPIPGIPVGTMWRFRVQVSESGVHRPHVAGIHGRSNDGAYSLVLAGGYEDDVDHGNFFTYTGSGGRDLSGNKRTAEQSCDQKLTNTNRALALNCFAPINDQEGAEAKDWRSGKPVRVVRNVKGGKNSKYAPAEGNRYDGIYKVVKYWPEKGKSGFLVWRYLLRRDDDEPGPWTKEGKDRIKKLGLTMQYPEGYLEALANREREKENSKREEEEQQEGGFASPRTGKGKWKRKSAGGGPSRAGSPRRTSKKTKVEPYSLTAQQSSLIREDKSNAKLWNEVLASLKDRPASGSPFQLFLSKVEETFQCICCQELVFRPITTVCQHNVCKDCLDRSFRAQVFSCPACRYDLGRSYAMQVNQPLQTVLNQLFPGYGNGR
# PLC-gamma1 inh: blocks human PLC-gamma1 enzyme activity; P19174; purified PLC-gamma1, fluorogenic substrate, fluorescence; inhibition, % at 12.2 µM; hit rate 0.84% among 370,000; in the data active = inhibition above about 9.5%
# PLCb3 inh: blocks human PLC-beta3 enzyme activity. inhibition, % at 12.2 µM. Purified PLC-beta3, fluorogenic substrate, fluorescence. hit rate 0.18% among 370,000. AID 720704. Q01970; in the data active = inhibition above about 11%;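 note: 0% = median of compound wells on plate and 100% = full blocker control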
# MBD2 DNA inh: MBD2-methylated oligo binding inhibition | hit rate 0.31% among 370,000 | inhibition, % at 4.4 µM | TR-FRET, MBD2 binding to methylated oligonucleotide; in the data active = inhibition above about 13%
# LEDGF integ inh: blocks HIV-1 LEDGF/p75-dependent DNA integration. AID 743269. hit rate 0.64% among 370,000. TR-FRET IN-LEDGF/p75 DNA integration, Eu/Cy5. inhibition, % at 3.7 µM;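 active = inhibition above the screen-wide mean plus 3 SD, cut at about 13% in these data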;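 note: signal is the Cy5 over europium emission ratio at 671 and 618 nm; 0% = plate median of compound wells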
# IN multimer act: activates HIV-1 integrase multimerization in LEDGF counter-screen | shares compounds with LEDGF integ inh | TR-FRET HIV-1 integrase multimerization, biochemical | activation, % at 7.7 µM | hit rate 17% among 2,000; in the data active = activation above about 8.9%
# TR-FRET interf: optically interferes with TR-FRET readout in LEDGF counter-screen. 2,000 tested, under 10 active. AID 1053135. TR-FRET optical interference counterscreen, HIV-1 IN multimerization. shares compounds with LEDGF integ inh. inhibition, % at 7.7 µM;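 active = inhibition above the mean over all tested compounds plus 3 SD, which no compound reached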;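 note: 0% = integrase with antibodies and DMSO and 100% = antibodies without integrase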
# LEDGF integ conf: LEDGF/p75-dependent HIV-1 integration inhibition, confirmation | TR-FRET LEDGF/p75-dependent HIV-1 integration, biochemical | hit rate 36% among 2,000 | inhibition, % at 3.7 µM | shares compounds with LEDGF integ inh | AID 1053136; in the data active = inhibition above about 14%
# * = called active by the depositor; · = no result given.
SMILES,UHRF1 binding,PLC-gamma1 inh,PLCb3 inh,MBD2 DNA inh,LEDGF integ inh,IN multimer act,TR-FRET interf,LEDGF integ conf
CCc1noc(C)c1C(=O)N1CCN(CC(=O)OC)CC1,0,0,5,0,2,·,·,·
COc1ccc2nc(NC(=O)c3ccccc3F)sc2c1,-1,-37,-55,-4,16*,1,-3,-2
CCOc1ccc(-n2c(SCC(=O)c3ccccc3Cl)nnc2-c2ccncc2)cc1,0,3,0,-2,5,·,·,·
COC(=O)[C@H](CC(C)C)N(CCCc1cn(Cc2ccccc2)nn1)S(=O)(=O)c1ccccc1Br,2,5,9,-8,5,·,·,·
COc1ccc2[nH]c3c(c2c1)CCN[C@]31C(=O)N(Cc2cn(Cc3ccccc3)nn2)c2ccc(F)cc21,18,-7,-10,12,2,·,·,·
COC(=O)C(C)N(C(=O)c1cccc2ccccc12)c1c(C)cccc1C (stereo not drawn),-1,3,1,3,78*,2,-6,1
COC(=O)[C@]12C[C@H](CC(=O)NCCCN3CCCC3=O)C(=O)N(Cc3ccc(Cl)cc3Cl)C1=C[C@H](COCc1ccccc1)O[C@@H]2C,0,1,2,0,-5,·,·,·
COC(=O)[C@H]1[C@@H](O)[C@@]2(O)c3c(OC)cc(OC)cc3O[C@@]2(c2ccc(OC)cc2)[C@@H]1c1ccc(F)cc1,0,0,2,2,15*,0,-2,-6
CCN(C[C@H]1N[C@@](Cc2ccccc2)(C(=O)OC)[C@H]2C(=O)N(Cc3ccccc3)C(=O)[C@@H]12)S(=O)(=O)c1ccc(C(F)(F)F)cc1,2,1,-13,5,25*,0,-2,-14
O=C(CSc1nnc(-c2cccnc2)n1Cc1ccco1)Nc1ccc(Cl)cc1,0,0,-1,7,-4,·,·,·
O=C(NCc1cccs1)c1ccc2sc([C@@H]3O[C@H](CO)[C@H](O)[C@H](O)[C@H]3O)nc2c1,1,2,2,-3,33*,-1,3,-10
O=C(Nc1nc2ncccn2c1-c1ccc(F)c(F)c1)c1ccc(F)cc1,-2,-218,-273,-3,6,·,·,·
CC1=C[C@]2(C[N+](Cc3ccccc3)=C(N)N2)n2c(=O)n(-c3ccccc3)c(=O)n2C1,-3,-4,1,-2,2,·,·,·
CC(C)(C)c1ccc(-c2nnc(SCC(=O)Nc3ccc(S(=O)(=O)Nc4nccs4)cc3)n2-c2ccc(Cl)cc2)cc1,-1,2,-4,-4,4,·,·,·
CCOC1=CC2=C(C(=O)C(Cl)=CC2=O)[C@@H]2CN(S(=O)(=O)c3ccc(C)cc3)[C@@H](c3ccccc3)[C@H]12,-3,1,-5,1,19*,7,-33,26*
COC(=O)[C@]12C[C@H](CC(=O)NCCCCc3ccccc3)C(=O)N(Cc3ccc(Cl)cc3Cl)C1=C[C@H](COCc1ccccc1)O[C@@H]2C,1,-1,1,-2,-1,·,·,·
CCS(=O)(=O)C1=NN2C(=N)/C(=C\c3ccc(SCc4ccco4)o3)C(=O)N=C2S1,38*,-57,-75,6,43*,15*,-53,53*
CC1(C)CC(=O)C(C(C2=C(O)CC(C)(C)CC2=O)c2ccc([N+](=O)[O-])cc2)C(=O)C1 (stereo not drawn),2,1,1,-1,40*,0,-2,-8
Oc1cc(CNC2CCCCC2)c(O)cc1CNC1CCCCC1,-7,-20,-28,-8,14*,3,-12,24*
CC1=C(C)CC(C(=O)Nc2nc(-c3ccc(C)cc3C)c(C)s2)C(C(=O)O)C1 (stereo not drawn),-1,1,1,-4,25*,5,-27,0
COC(=O)C1=C(O)/C(=C\c2ccc(CNC(=O)C(=O)Nc3ccc(C)c(C)c3)o2)N=C1C,9,-37,-51,2,41*,4,-21,6
Clc1ccc(-c2csc(NCC3CCCO3)n2)cc1 (stereo not drawn),1,-2,0,2,2,·,·,·
O=C(CCS(=O)(=O)c1cccs1)Nc1ccc(C(=O)NCc2cccs2)cc1,4,6,-2,0,8,·,·,·
CCSc1nc(-c2ccco2)ccc1C#N,8,-27,-40,-1,16*,-2,10,13
COc1ccc(S[C@]2(C(=O)N3CCOCC3)CC(=O)N(C(=O)/C=C/c3ccccc3)[C@@H]2c2ccc(OC)cc2)cc1,-1,-1,0,0,5,·,·,·
O=C1NC2(CCCCCC2)C(=O)N1Cc1ccccc1Cl,2,0,-6,6,28*,-1,3,-7
